# The list is not random: actives were taken first. Their share in the collection is about 5%.
# VACV Venus inh: vaccinia inhibition (Venus reporter); Vaccinia virus Venus reporter expression, fluorescence; Potency, µM (top dose mostly 36.5 µM), for inactives: top-dose activity change, negative = inhibition, usual class: inhibitors; AID 720580; 330,000 tested, 0.46% active; calls by dose curve; tested in A549 cells; also: potency is read from the fitted curve at half-maximal effect; nearly all actives have a fitted effect of over 30% in size
# TbPYK inhibitor: blocks Trypanosoma brucei pyruvate kinase; 410,000 tested, 0.12% active; Potency, µM (highest dose often 76.8 µM), inactives show at the highest dose activity, negative = inhibition, hits mostly inhibitors; Q57TT1; TbPYK enzyme, Kinase-Glo Plus ATP luminescence, 45 min; also: potency is read from the fitted curve at half-maximal effect; nearly all actives have a fitted effect of over 50% in size
#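 Luminescence from Kinase-Glo Plus, added after a 45-minute room-temperature reaction, served as the end-point read-out. The enzyme and substrate were preincubated with compound before ADP (130 uM final) initiated turnover. Concentration-effect curves came from normalized qHTS data.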
# HCMV antiviral: inhibitors of human cytomegalovirus; AID 1259415; 410,000 tested, 4.5% active; activity change, negative = inhibition, % at 57.5 µM; HFF cells, HCMV-luciferase reporter, 72 h; stronger effect = lower value; in the data active = activity change below about -60%; inconclusive = no clear call, values can overlap the other calls; inactive = above about -39%
#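 Two compound doses tested in HFFs infected with HCMV-luciferase, MOI 1 PFU/cell, 72 h at 37C. Lysate luminescence read with OneGlo; data normalized against buffer-only and 10uM Salinomycin inhibitor controls.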
# LmPK inhibitor: inhibitors of Leishmania mexicana pyruvate kinase; Potency, µM (top dose mostly 57.5 µM), without a hit: at the highest dose activity change, negative = inhibition, hits mostly inhibitors; purified LmPK, Kinase-Glo ATP luminescence, 1 h; Q27686; 290,000 tested, 0.37% active; also: potency is read from the fitted curve at half-maximal effect
# Target sequence (Q27686 whole entry, looked up): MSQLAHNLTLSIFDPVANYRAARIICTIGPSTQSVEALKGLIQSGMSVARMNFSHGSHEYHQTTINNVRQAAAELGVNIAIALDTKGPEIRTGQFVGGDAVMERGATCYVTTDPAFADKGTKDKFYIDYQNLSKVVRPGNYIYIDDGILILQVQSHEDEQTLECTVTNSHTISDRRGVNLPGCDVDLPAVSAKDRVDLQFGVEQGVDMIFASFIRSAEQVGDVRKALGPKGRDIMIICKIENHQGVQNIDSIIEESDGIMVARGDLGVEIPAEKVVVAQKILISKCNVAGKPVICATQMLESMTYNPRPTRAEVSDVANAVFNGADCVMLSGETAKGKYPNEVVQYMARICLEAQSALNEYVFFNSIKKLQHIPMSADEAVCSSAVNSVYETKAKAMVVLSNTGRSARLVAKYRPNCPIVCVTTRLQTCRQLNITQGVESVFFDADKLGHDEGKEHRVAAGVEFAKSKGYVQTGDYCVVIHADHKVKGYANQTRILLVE
#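 Pyruvate kinase activity monitored as ATP production (luciferase luminescence). Conditions: 0.1 nM enzyme, 0.5 mM PEP, 0.1 mM ADP, 1 h, RT; normalized against uninhibited and no-enzyme wells.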
# VACV mCherry inh: inhibitors of vaccinia virus infection (mCherry reporter signal). Vaccinia virus mCherry reporter infection, fluorescence. Potency, µM (doses to about 36.5 µM), without a hit: at the highest dose activity change, negative = inhibition, usual class: inhibitors. 310,000 tested, 0.63% active. AID 720579; calls by dose curve; tested in A549 cells; also: potency is read from the fitted curve at half-maximal effect; nearly all actives have a fitted effect of over 35% in size
# * marks the source's active call; other numbers are inactive results; i = inactive; u = inconclusive; x = no result given; + = active, no number; ! = not confirmed by another sample; [ ] = another dose, or the depositor's remark. Unless noted, calls follow the shape of the dose curve; as a rule, active = well fitted curve in the direction sought with a large enough effect; inconclusive = small, poorly fitted or top-dose-only effect, or another doubt; inactive = no such curve, though single readings can be large; an effect the other way counts as inactive or inconclusive. % is scaled to controls: 0 for no effect and ±100 for the full control effect.
SMILES,VACV Venus inh,TbPYK inhibitor,HCMV antiviral,LmPK inhibitor,VACV mCherry inh
O=C(NCCNC(=O)c1cccnc1)c1cccnc1,-5%,2%,x,x,-8%
CCN(CC)c1ccc(C(=O)Nc2ccc3nc(N(CC)CC)cc(C)c3c2)cc1,-11%,0%,-67*,x,7%
COC1C(CO)OC(n2c3c(Cl)cccc3c3c4c(c5c6cccc(Cl)c6[nH]c5c32)C(=O)NC4=O)C(O)C1O (stereo not given),u,-1%,-98*,x,u
COc1cc(SSc2cc(OC)cc([N+](=O)[O-])c2N)c(N)c([N+](=O)[O-])c1,x,2.8µM*,-98*,16%,x
C=CCn1c(O)c(/C=C2/C=CC=N2)c(=O)[nH]c1=O,40%,-1%,15,2%,-11%
CCN1CCN(CC(=O)Nc2ccc(S(=O)(=O)N3C(C)CCCC3C)cc2)CC1 (stereo not given),-8%,-1%,-99*,-1%,-2%
Cc1cc(C)n(-c2nc3c(c(=O)[nH]c(=O)n3C)n2CC(C)C)n1,-2%,-3%,-29,5%,x
CCCCCCCCC[n+]1cccc2c3ccccc3ccc21,11µM*,0%,x,-1%,x
O=C(Nc1ccc(S(=O)(=O)N2CCCCC2)cc1)c1ccncc1,-28%,2%,-32,1%,i
NC(=O)c1c(-c2ccc(Cl)cc2Cl)csc1NC(=O)Cc1ccccc1,u,-11%,-65*,3%,-17%
Cc1cccc(Nc2nnc(-c3ccc(C)c(S(=O)(=O)N4CCN(C)CC4)c3)c3ccccc23)c1,-29%,-3%,-69*,x,u
Cc1c(NC(=O)CSc2nc3ccccc3c(=O)n2C(C)C)c(=O)n(-c2ccccc2)n1C,x,0%,-65*,x,x
CCn1c(=O)c(=O)n(CC)c2cc(N3CCCCC3)c(NC(=O)c3ccc(OC)c(OC)c3)cc21,-10%,-2%,-10,x,-16%
CCCCOc1cccc(C(=O)N(Cc2cccs2)c2ccc(OC)cc2)c1,-26%,11%,-60*,x,-25%
COC(=O)N/N=C/c1ccccc1Cl,-5%,2%,-75*,0%,i
CN(C(=O)c1nc(-c2cccc(F)c2)n2c1CCCCC2)c1ccccc1F,-1%,-4%,-62*,x,i
CCN(CC)c1ccc(/C=N/NC(=S)NCc2ccccc2)c(O)c1,u,-3%,-63*,1%,u
CCCn1c(NC(=O)C2CCN(S(=O)(=O)c3cccs3)CC2)nc2ccccc21,u,3%,-62*,3%,-26%
CCOC(=O)c1cc(-c2ccccc2)n(-c2cccc(C(=O)Nc3cccc(F)c3)c2)c1C,-6%,13%[15.4 µM],+,x,-13%
Cc1cc(C)c(NC(=O)NC(=O)C(Cl)(Cl)Cl)c(C)c1,-4%,-1%,23,1%,-1%
C=Cc1ccc(Cn2c(C(=O)O)c(CNCc3cc(Br)ccc3OC)c3ccc(C)cc32)cc1,-3%,3%,13,x,i
C=CCc1ccc(OC)cc1,4µM*!,-3%,2,x,2.2µM*!
Cc1cc(S(=O)(=O)N2CCN(Cc3ccc4c(c3)OCO4)CC2)cc(C)c1N1CCCC1=O,-20%,-3%,-96*,3%,u
O=C(Nc1ccc2c(c1)OCO2)c1ccc(CN2CCOCC2)cc1,-5%,3%,44,0%,-10%
CC(=O)Nc1ccc(C(=O)Nc2nc(-c3ccccn3)cs2)cc1,x,-27%,-9,-3%,x
SMILES,VACV Venus inh,TbPYK inhibitor,HCMV antiviral,LmPK inhibitor,VACV mCherry inh
O=c1[nH]cc(Cc2ccccc2)c(=O)[nH]1,-11%,0%,29,x,i
S=C(NCc1ccccn1)Nc1cccc(Cl)c1,-5%,-6%,35,1%,-16%
CCN(CC)CCCn1c2c(c(SCC(=O)Nc3cc(C)cc(C)c3)nc1=O)CCC2,-7%,5%,1,x,-10%
COc1ccccc1-c1ccc(OCCCN2CCC(C(O)(c3ccccc3)c3ccccc3)CC2)cc1,x,x,-99*,x,x
Cc1cc(Br)ccc1SCC(=O)NNC(=O)c1ccco1,x,3%,0,x,x
O=C(CSc1nc2c([nH]c3ccccc32)c(=O)n1-c1ccccc1F)Nc1cccc(C(F)(F)F)c1,-24%,-6%,-62*,x,-13%
O=C(NCc1ccncc1)c1nc(-c2ccc(C(F)(F)F)cc2)no1,3%,0%,-79*,0%,-28%
CSc1ccc(NC(=O)NCCCN2CCC(Cc3ccccc3)CC2)cc1,x,1%,-63*,3%,x
Cc1nc(Nc2ccc(S(N)(=O)=O)cc2)sc1C(=O)Nc1ccccc1,-12%,0%,-69*,0%,-29%
CC(C)c1ccc(N2C(=O)NC(=O)/C(=C\c3cnc(-c4ccccc4)nc3)C2=O)cc1,-11%,-8%,-88*,5%,-19%
COc1ccc(C(=O)NCCN(C)C)c2nc3ccccc3cc12,6.3µM*,3%,-100*,x,1µM*
Cc1ccc(-n2c(SCC(=O)Nc3cccc(Cl)c3)nc3n[nH]c(C)c3c2=N)cc1,-12%[7.34 µM],2%,-34,x,-13%[7.34 µM]
COc1ccc(CCC(=O)NCc2ccc3c(c2)CCN3C(=O)c2ccccc2)cc1,-18%,0%,-36,x,i
CCN(CC)S(=O)(=O)c1cc(NC(=O)c2ccc(Br)s2)ccc1C,-15%,-6%,-83*,4%,i
CC(CC(=O)O)CC(=O)Nc1ccccc1C(=O)O (stereo not given),-7%,-10%,20,4%,-16%
COc1cccc(NC(=O)CSc2nc(=O)n(Cc3ccco3)c3c2CCC3)c1,-7%,-9%,-11,x,-18%
COc1ccc(NC(=O)c2cccc(S(=O)(=O)N3CCCCC3)c2)c(OC)c1,-3%,5%,-69*,9%,-26%
NC(=O)NC(CC(=O)Nc1cccnc1)c1cccc(Br)c1 (stereo not given),-3%,-2%,-24,3%,-20%
O=C(Nc1nnc(-c2ccccc2)s1)c1ccc(F)cc1,-12%,2%,-1,2%,i
COc1ccc(OCC(=O)NCc2ccc3c(c2)CCN3C(=O)c2ccccc2)cc1,-14%[7.34 µM],3%,6,x,-18%[7.34 µM]
CN1CCN(S(=O)(=O)c2ccc3ccccc3c2)CC1,6%,0%,9,0%,5%
CC(C)(C)NC(=O)CSc1nc2ccc(NC(=O)CSc3nnnn3Cc3ccccc3)cc2s1,u,-8%,-77*,16%,u
CC1(C)CC(=O)C(N=Nc2cc(Cl)c(Cl)c(Cl)c2)=C(O)C1,u,-5%,4,-1%,-18%
Nc1c(C(=O)Nc2ccc(S(=O)(=O)N3CCCC3)cc2)sc2nc3cc4c(cc3cc12)CCC4,9%,-4%,u,-2%,-11%
NC(=O)c1oc2ccccc2c1NC(=O)c1ccc([N+](=O)[O-])o1,u,1%,-102*,10%,u
O=C1COc2ccc(S(=O)(=O)CCC(=O)N3CCN(c4cccc(C(F)(F)F)c4)CC3)cc2N1,-26%,-23%,-68*,0%,-3%
CCOC(=O)c1nn(-c2ccccc2Cl)c(=O)cc1OCC(=O)Nc1cccc(OC)c1,-8%,-2%,-15,x,-14%
